The list is not random: actives were taken first. Their share in the collection is about 6.2%.
KB-3-1 cytotox = kills parental KB-3-1 adenocarcinoma cells. KB-3-1 viability, CellTiter-Glo ATP luminescence, 72 h. Potency, µM (top dose mostly 46.1 µM), usual class: cytotoxic. 400,000 compounds, 1.4% hits. AID 1347075; note: nearly all actives have a fitted effect of over 60% in size
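Cells are dispensed, compounds pinned in, plates held at 37 °C for 72 h, then CellTiter-Glo is added and luminescence read after 10 minutes. Cell line: parental KB-3-1 in phenol-red-free DMEM, 10% FBS.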
HT1080 IDH1KD tx = toxicity to HT-1080 IDH1 knockdown cells (counter line). HT-1080 IDH1 knockdown viability, ATP luminescence, 48 h. Potency, µM (titrated, usually from 46.1 µM), usual class: cytotoxic. 360,000 compounds, 2% hits. AID 686971
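CellTiter-Glo luminescence after 48 h compound exposure at 37 degrees C of IDH1-knockdown HT-1080 cells in 5% FBS RPMI. %Activity scaled between DMSO wells and cell-free media wells, with curves fitted and assigned curve classes.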
S2 tox = viability counter-screen for ATXN expression inhibitors. 400,000 compounds, 0.49% hits. S2 cells (HEK-293 line with an ATXN2-luciferase reporter) viability, CellTiter-Fluor protease fluorescence, 24 h. Potency, µM (highest dose often 56.7 µM), actives largely listed as cytotoxic. AID 651635; note: nearly all actives have a fitted effect of over 40% in size
HT1080-NT tox = kills 2HG-producing HT-1080-NT fibrosarcoma cells; 360,000 compounds, 1.6% hits; HT-1080-NT fibrosarcoma viability, CellTiter-Glo ATP luminescence, 48 h; Potency, µM (highest dose often 46.1 µM), most hits filed as cytotoxic;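 note: NT is the 2HG producing partner of a matched IDH1 knockdown line; nearly all actives have a fitted effect of over 55% in size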
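A 48-hour cytotoxicity screen used HT-1080-NT cells plated 2 hours before compound delivery. ATP-based CellTiter-Glo luminescence measured viability, normalized to DMSO and no-cell controls.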
ATXN2 expr inh = reduces ATXN2 reporter expression in HEK-293 cells | Potency, µM (doses to about 57 µM), actives largely listed as inhibitors | HEK-293 ATXN2-luciferase reporter, luminescence, 24 h | 360,000 compounds, 0.72% hits; note: nearly all actives have a fitted effect of over 55% in size
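qHTS (up to 57 uM final) was run with 24 h compound exposure of reporter cells at 37 °C. Each well was multiplexed: SteadyGlo luminescence measured ATXN2-luciferase expression after a fluorogenic Gly-Phe-AFC viability readout (25 uM final).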
KB-V1 MDR tox = kills drug-selected multidrug resistant KB-V1 cells; Potency, µM (doses to about 46.1 µM), actives largely listed as cytotoxic; 400,000 compounds, 3.4% hits; AID 1347076; KB-V1 MDR cells viability, CellTiter-Glo, 72 h; note: nearly all actives have a fitted effect of over 60% in size
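Cells of the MDR subline KB-V1 are plated, dosed with compound at multiple concentrations, and incubated 72 h at 37 degrees C; CellTiter-Glo is then added and luminescence read after 10 min.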
Hits are given with their value; i = inactive; ? = inconclusive; nt = not tested or not shown; [ ] = dose if it differs, or a comment. Calls come from the whole dose curve; as a rule, active = well fitted curve in the direction sought with a large enough effect; inconclusive = small, poorly fitted or top-dose-only effect, or another doubt; inactive = no such curve, though single readings can be large; an effect the other way counts as inactive or inconclusive.

SMILES	KB-3-1 cytotox	HT1080 IDH1KD tx	S2 tox	HT1080-NT tox	ATXN2 expr inh	KB-V1 MDR tox
CSc1ccc(CCNC(=O)CCc2c(C)nc3c(c(C)nn3-c3ccc(C)c(C)c3)c2C)cc1	i	nt	i	nt	i	i
Cc1nn(C)c2c1c(C(F)(F)F)cc(=O)n2CC(=O)NCc1ccccc1Cl	i	nt	i	nt	i	i
CCCCn1nnnc1NCc1cc(OC)c(OC)cc1OC	i	i	?	i	i	26µM
C/C(=N\O)c1ccc2c3c([nH]c2c1)CCCC3	8.2µM	i	i	i	i	i
Nc1c(C(=O)Nc2cccc(C(F)(F)F)c2)c2ccccn2c1C(=O)c1ccccc1	i	nt	i	nt	i	i
COc1ccc(-c2n[nH]c(=S)n2/N=C/C=C/c2ccccc2OC)cc1	10µM	i	i	i	i	18µM
CCOCCCNc1ncnc2c1[nH]c1ccccc12	?	i	i	i	i	?
CCNC(=O)c1ccc(=O)n(Cc2ccc(Cl)cc2Cl)c1	i	i	i	i	i	?
Cc1ccc2onc(CC(=O)N3CCN(c4cc(Cl)ccc4C)CC3)c2c1	?	nt	i	nt	?	?
CNC(=O)CSc1nc2cc(S(=O)(=O)Nc3ccccc3OC)ccc2o1	i	i	i	i	i	i
Cc1cc(NC(=O)NC(=O)c2ccccc2NC(=O)C(C)N)ccc1Oc1ncc(Br)cn1 (centres undefined)	0.231µM	0.092µM	?	?	i	0.731µM
COc1ccc(C2=C(Nc3ccc(C)cc3C)c3ccccc3C2=O)cc1	i	nt	?	nt	i	i
c1ccc(CCNc2ncnc3scc(C4COc5ccccc5O4)c23)cc1 (centres undefined)	?	i	i	i	i	13µM
O=C(NCCCc1ccccc1)c1cnc2n(c1=O)CCS2	i	i	i	i	i	15µM
C[C@H](NC(c1ccc(F)cc1)c1ccc2cccnc2c1O)c1ccccc1 (some centres undefined)	?	nt	nt	nt	nt	i
Cc1ccc(-c2nnc(SCC(=O)Nc3ccc4c(c3)oc3ccccc34)n2C)c(Cl)c1	i	i	i	?	i	2.6µM
Cc1noc(C)c1CSCC(=O)N(C)CC(=O)Nc1ccc(Cl)c(Cl)c1	i	i	i	i	i	5.8µM
O=C(NCc1ccncc1)c1cccc(S(=O)(=O)NCc2ccccc2)c1	i	i	i	i	i	?
O=C(CNC(=O)c1ccccc1F)NCCN1C(=O)S/C(=C\c2ccccc2Cl)C1=O	i	i	i	i	i	?
O=C(Nc1ccc(F)c(Cl)c1)Nc1csc2ccccc12	?	6.5µM	i	9.2µM	i	12µM
CCC(=O)O[C@@H]1CC(=O)O[C@H](C)C/C=C/C=C/[C@H](O)[C@H](C)C[C@H](CC=O)[C@H](O[C@@H]2O[C@H](C)[C@@H](O[C@H]3C[C@@](C)(O)[C@@H](OC(=O)CC)[C@H](C)O3)[C@H](N(C)C)[C@H]2O)[C@H]1OC	nt	nt	i	nt	nt	nt
COCCN=c1scc(-c2ccco2)n1/N=C/c1ccc(O)c(O)c1O	i	i	i	i	i	?
CN1CCN(c2ccc([N+](=O)[O-])cc2C(=O)c2ccccc2)CC1	?	i	?	i	i	?
Cc1ccc(-n2cc(CNCCN3CCOC3=O)c(-c3ccc(F)cc3)n2)cc1	i	i	i	i	i	?
CCCCNc1c(-c2ccc(SC(C)CC)cc2)nc2cnccn12 (centres undefined)	?	?	nt	?	?	i
SMILES	KB-3-1 cytotox	HT1080 IDH1KD tx	S2 tox	HT1080-NT tox	ATXN2 expr inh	KB-V1 MDR tox
O=C(Nc1ccccc1)c1cc(C2CCCN(C(=O)CCc3ccccc3)C2)on1 (centres undefined)	i	i	i	i	i	i
CCc1ccccc1NC(=O)CN1CCN(C(=O)CNC(=O)c2ccc(-c3ccccc3)cc2)CC1	i	?	i	i[9.24 µM]	i	?
Cc1cc(=O)[nH]c(SCc2nnc(-c3ccccc3)o2)n1	i	i	i	i	i	i
CCOC(=O)CS(=O)(=O)c1nc(-c2ccc(F)cc2)cc(C(F)(F)F)n1	3.26µM	13µM	nt	6.51µM	?	i
Cn1c(=NC(=O)c2ccc(S(=O)(=O)N3CCCc4ccccc43)cc2)sc2cc(S(C)(=O)=O)ccc21	i	i	i	i	i	3.7µM
CCN1CCN(c2ccc(S(=O)(=O)N3CCCCC3)cc2NC(=O)c2ccccc2)CC1	i	i	i	i	i	i
O=C1CCCC(O)=C1C=NCc1ccccc1	?	i	i	i	4.7µM	i
Cc1[nH]c2c(C)cccc2c1CCNC(=O)c1cc2ccccc2oc1=O	i	nt	i	nt	i	i
Cc1cc(N2CCCC2)nc2ccc(NC(=S)NCCCN3CCC(C)CC3)cc12	i	23.1µM	?	23.1µM	?	?
O=C(CSc1ccncc1)NCC1Cc2cccc(-c3cncnc3)c2O1 (centres undefined)	nt	nt	i	nt	nt	nt
COc1cc(/C=C2\COC/C(=C\c3cc(OC)c(OC)c(OC)c3)C2=O)cc(OC)c1OC	?	0.52µM	?	?	3.2µM	?
CC(CNC1CCCCC1)OC(=O)c1ccc([N+](=O)[O-])cc1 (centres undefined)	i	i	?	i	i	?
COc1cc(CNCCCN2CCOCC2)ccc1OCC(=O)Nc1cccc(C(F)(F)F)c1	i	?	i	?	i	i
Cc1ccccc1NC(=S)N(C)Cc1cccs1	i	i	i	i	?	?
CCCCC(=O)Nc1cccc(NC(=O)CC)c1	i	i	i	i	i	i
COc1ccc(C(NC(=O)C(C)C)c2ccc3cccnc3c2O)cc1 (centres undefined)	i	?	i	1.6µM	3.2µM	?
O=C(Nc1ccc(Cl)cc1)Nc1csc([N+](=O)[O-])c1	i	10µM	i	13µM	?	?
Cc1cc(=O)[nH]c(SCCCOc2ccc(F)cc2)n1	i	i	i	i	i	18µM
CCOc1ccc(-c2nnc3ccc(SCC(=O)NCc4ccco4)nn23)cc1	i	?	i	i	i	16µM
CCOC(=O)C1CCN(Cc2cc(Cl)c3ccccc3c2O)CC1	i	26µM	?	?	i	i
CC(C)C[C@H]1CNC(=S)N1C[C@H]1CCCN1C[C@H](Cc1ccc(O)cc1)N1C[C@H](Cc2ccc(O)cc2)N(CC2CCCCCC2)C1=S	?	13µM	13µM	12µM	18µM	?
